The text below walks through data of PubChem BioAssay AID2762 (National Center for Advancing Translational Sciences (NCATS), 2010).

Results filed as inconclusive are left out. Activity calls are given as the source filed them. Calls follow the shape of the dose curve; as a rule, active = well fitted inhibition curve with a large enough effect; inconclusive = small, poorly fitted or top-dose-only effect, or effect the other way; inactive = no such curve, though single readings can be large or run the other way.

Chain of Nuclear receptor ROR-gamma (Mus musculus) (P51450 whole entry, looked up, the tested form may be a part): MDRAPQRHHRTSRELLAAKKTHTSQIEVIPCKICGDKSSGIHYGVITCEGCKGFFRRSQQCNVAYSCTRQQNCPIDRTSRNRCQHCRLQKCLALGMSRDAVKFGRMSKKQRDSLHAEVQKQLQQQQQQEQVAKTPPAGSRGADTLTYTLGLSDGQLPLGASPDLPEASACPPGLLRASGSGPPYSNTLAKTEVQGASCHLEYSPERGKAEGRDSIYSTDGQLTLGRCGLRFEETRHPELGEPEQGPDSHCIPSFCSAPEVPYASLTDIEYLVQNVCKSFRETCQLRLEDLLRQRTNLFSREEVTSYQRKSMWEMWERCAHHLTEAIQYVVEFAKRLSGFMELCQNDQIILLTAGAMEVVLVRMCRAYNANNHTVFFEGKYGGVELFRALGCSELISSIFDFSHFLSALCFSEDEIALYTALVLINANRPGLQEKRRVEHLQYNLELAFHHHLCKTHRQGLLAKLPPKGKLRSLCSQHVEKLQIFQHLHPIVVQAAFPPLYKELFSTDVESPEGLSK

This test has as its target Nuclear receptor ROR-gamma (Mus musculus) (UniProt P51450). Nature of the test: Concentration response confirmation assay for inhibitors of ROR gamma transcriptional activity. To be noted: Drosophila S2 Gal4-RORgamma UAS-luciferase, 20 h; series mostly up to 46.1 µM. An excerpt:
NIH Molecular Libraries Probe Production Network [MLPCN] NIH Chemical Genomics Center [NCGC] MLPCN Grant: R03 DA026211-01 Assay Provider: Dan Littman, New York University Assay Overview: The retinoic acid-related orphan receptor (ROR) gamma is a transcription factor that has a central role in the differentiation of Th17 cells, a subset of T helper cells that secrete the inflammatory cytokines IL-17, IL-17F, and IL-22. Th17 cells have been implicated in graft versus host disease, autoimmune disease and asthma. ROR gamma is induced in naive T helper cells in the presence of TGF-beta combined with IL-6, IL-21, or IL-23, and thereafter directs the expression of the Th17 lineage cytokines. To study the mechanism of action of ROR gamma, an insect cell-based assay was screened. This Drosophila Schneider cell line was stably transfected with two vectors: a gene expressing a fusion of the Gal4 DNA binding domain and ROR gamma transactivation domain under the control of the metallothionine promoter and a Photinus luciferase reporter regulated by the Gal4 binding site enhancer, UAS. […] Small molecule inhibitors of ROR gamma activity are detected by a decrease in luciferase reporter activity.
Assay Protocol Summary: For screening, 600 cells in 4 uL/well were dispensed into white solid 1536-well plates (Grenier) using a solenoid-based dispenser. Following transfer of 23 nL compound or DMSO vehicle by a pin tool, the plates were incubated 1 hr at ambient temperature, and 1 uL/well copper sulfate (700 uM final concentration) was added. The plates were centrifuged 15 s at 1000 RPM and incubated 20 hr at ambient temperature. After addition of 1.5 uL Photinus luciferase detection reagent, the plates were incubated 10 min at ambient temperature and then read by an ViewLux (Perkin Elmer) to detect luminescence. Keywords: NIH Roadmap, MLPCN, MLI, MLSMR, qHTS, NCGC, qHTS, nuclear hormone receptor, retinoic acid-related orphan receptor, ROR gamma
As for `N=C1S/C(=C\c2ccco2)C(=O)N1c1nccs1`, the Potency was 0.141 µM (active). As for `S=c1[nH]c(-c2ccc(Br)cc2)cn1CCc1ccccc1`, the Potency was 9.96 µM (active). For the compound `CC(C)(C)S(=O)(=O)c1cnc2c(-c3ccc(F)cc3)cnn2c1N`, the Potency was 11.2 µM (active). As to `Cc1cc(C)c2sc(NC(=O)c3ccc(N4C(=O)CCC4=O)cc3)nc2c1`, the Potency is 0.0705 µM (active). As to `Cc1ccc2nc(-c3ccc(NC(=O)COC(=O)c4ccc([N+](=O)[O-])o4)cc3)sc2c1`, the Potency was 0.315 µM (active). With `Cc1cccc(-c2nc3cc(NC(=O)C4CCCO4)ccc3o2)c1` (stereo not given), the Potency is 0.396 µM (active). The result for `O=C(CCCN1C(=O)/C(=C/c2ccccc2Cl)SC1=S)NNC(=O)c1ccc(Cl)cc1Cl` reads 1.58 µM (active).

For `Cc1ccc(OCCn2cc(C(=S)N3CCCC3)c3ccccc32)cc1C`, the Potency is 12.5 µM (active). The result for `CCN(CC(=O)NCCc1ccc(Cl)cc1)Cc1nc2ccccc2c(=O)[nH]1` reads 12.5 µM (active); that for `CC(C)CC(=O)NS(=O)(=O)c1ccc(N)cc1`, “inactive”; that for `CCOC(=O)C1CCN(c2ncnc3c2cnn3-c2ccc(OC)cc2)CC1`, “inactive”. To `CCOC(=O)c1sc(NC(=O)c2sc(C)nc2C)nc1C` belongs “inactive”. Regarding `Cc1ccccc1NC(=O)CCN1CCN(C)CC1`, the Potency entry is “inactive”. With `c1ccc(Cn2c(-c3ccccc3)c[n+]3c2SCCC3)cc1`, the Potency entry is “inactive”. Take `O=C(/C=C/c1ccc(S(=O)(=O)N2CCOCC2)cc1)NC(=S)Nc1ccc(N2CCOCC2)cc1`: the Potency is 9.96 µM (active).

As for `CCC(C)[C@H](NC(=O)NCc1ccco1)C(=O)O` (stereo not given in full), the Potency result was “inactive”.

Turning to `O=c1oc2c3c(nn2c2ccccc12)CCCC3`, the Potency result is “inactive”. On to `CN(Cc1nc2ccccc2c(=O)[nH]1)Cc1nc2ccsc2c(=O)[nH]1`, for which the Potency was 1.41 µM (active).

`CC(C)(C)c1ccc(-c2noc(CCC(=O)Nc3cccnc3)n2)cc1`: the Potency is 0.0996 µM (active).

As for `Cc1cc(NC(=S)NC(=O)/C=C/c2ccc(S(=O)(=O)N3CCOCC3)cc2)ccc1Br`, the Potency is 7.05 µM (active). The result for `S=c1[nH]nc(-c2ccc(Br)cc2)n1-c1ccc2c(c1)OCCO2` reads 1.58 µM (active). To `O=C1NC2=C(C(=O)CCC2)C(c2ccccc2)N1` (stereo not given) belongs “inactive”; to `COc1ccc(C(=O)Nc2nc3cc4c(cc3s2)OCCO4)c(OC)c1`, 0.0628 µM (active).

Consider `O=C(O)/C=C/C(=O)Nc1ccccc1SC(F)(F)F`, for which the Potency result is “inactive”. Turning to `COc1ccc(/C=C/C(=O)NC(=S)NCC2CCCO2)cc1` (stereo not given), the Potency was 11.2 µM (active).

As to `COc1ccc(-c2cc(C(=O)NNC3=NCCC3)c3c(C)nn(-c4ccccc4)c3n2)cc1`, the Potency was 4.45 µM (active).

In the case of `O=C(O)c1ccc(/C=N/n2cc(-c3ccccc3)[nH]c2=S)cc1`, the Potency result is “inactive”.

For `COc1ccc2oc(=O)c(C(=O)Nc3ccccc3C)cc2c1`, the Potency was 1.25 µM (active). For `COc1ccc(C(=O)Nc2ccc(NC(=O)c3cccs3)cn2)cc1`, the Potency entry was “inactive”. As for `O=C(CN1CCCCCC1)Nc1ccc(S(=O)(=O)N2CCOCC2)cc1`, the Potency result was “inactive”. For `COC(=O)c1ccc2nc(Nc3nc4ccc(F)cc4s3)sc2c1`, the Potency is 0.315 µM (active). With `O=C(COc1ccccc1Cl)NCCCN1CCOCC1`, the Potency result was “inactive”. Regarding `CCOc1ccc2nc(NC(=O)c3cnccn3)sc2c1`, the Potency is 3.15 µM (active). On to `CCN(CC(=O)Nc1ccc2c(c1)CCC2)Cc1nc2ccccc2c(=O)[nH]1`, for which the Potency is 8.88 µM (active). As for `CCOc1ccc(C(=O)Nc2nc3ccccc3[nH]2)cc1OCC`, the Potency is 11.2 µM (active). Regarding `O=C(CCN1C(=O)/C(=C/c2ccccc2Cl)SC1=S)N1CCCC1`, the Potency is 11.2 µM (active). As to `CCOC(=O)[C@@H]1[C@H]2COc3cc(OC)ccc3[C@@H]2N2C(=O)N(c3ccc(C)cc3)C(=O)[C@@]12C`, the Potency was 14.1 µM (active). Turning to `CCN(CC)c1ccc2cc(-c3nc4ccccc4[nH]3)c(=O)oc2c1`, the Potency was 3.97 µM (active). Turning to `CNc1cc(C(F)(F)F)nc(-c2ccccn2)n1`, the Potency is 3.97 µM (active). The result for `COC(=O)c1ccc(Oc2cc(C)nc(-n3nc(C)cc3C)n2)cc1` reads 1.58 µM (active).
